# Assay results from PMC7862700, “An all-to-all approach to the identification of sequence-specific readers for epigenetic DNA modifications on cytosine”.
# Legend:
# Assay in all cases: DAPPL (digital affinity profiling via proximity ligation, sequencing); 10 mM Tris-HCl pH 7.5, 50 mM NaCl, 1 mM DTT, 4% glycerol, room temperature, 30 min; GST-TFs on glutathione beads, 16-mer random dsDNA library, 0.1% formaldehyde crosslink after washing; high values mean tight binding
# FLI1 = target: T1, FLI1 (Homo sapiens, UniProt Q01543 1-452); conditions: protein: recombinant; tags: N-terminal GST; dsDNA, one strand shown
# T1 sequence: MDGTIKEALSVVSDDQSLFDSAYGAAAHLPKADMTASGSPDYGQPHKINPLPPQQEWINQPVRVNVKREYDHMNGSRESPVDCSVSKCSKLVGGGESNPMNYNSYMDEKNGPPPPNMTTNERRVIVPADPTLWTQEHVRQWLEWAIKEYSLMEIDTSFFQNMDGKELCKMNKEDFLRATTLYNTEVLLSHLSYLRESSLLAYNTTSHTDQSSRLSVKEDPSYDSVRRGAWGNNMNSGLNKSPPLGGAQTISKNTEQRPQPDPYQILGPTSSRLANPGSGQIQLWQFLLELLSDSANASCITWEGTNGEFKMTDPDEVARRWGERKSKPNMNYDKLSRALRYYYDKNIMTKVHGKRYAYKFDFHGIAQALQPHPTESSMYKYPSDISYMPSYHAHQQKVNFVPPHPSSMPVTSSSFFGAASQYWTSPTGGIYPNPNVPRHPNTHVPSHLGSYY
# Method in brief: (§1)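 Binding signal is given per hexamer as its read frequency for a factor divided by its frequency in the tag-only sample. GST-fused human transcription factors were expressed in yeast, captured on glutathione beads, barcoded with DNA and pooled with that sample, then incubated with 200 nmole of a 16-mer random double-stranded DNA library in Tris/NaCl/DTT/glycerol buffer for 30 min at room temperature. The pools were then washed, crosslinked, proximity-ligated, amplified by PCR and sequenced on an Illumina NextSeq500.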
# ELK1 = target: T2, ELK1 (Homo sapiens, UniProt P19419 1-428); conditions: protein: recombinant; tags: N-terminal GST; dsDNA, one strand shown
# T2 sequence: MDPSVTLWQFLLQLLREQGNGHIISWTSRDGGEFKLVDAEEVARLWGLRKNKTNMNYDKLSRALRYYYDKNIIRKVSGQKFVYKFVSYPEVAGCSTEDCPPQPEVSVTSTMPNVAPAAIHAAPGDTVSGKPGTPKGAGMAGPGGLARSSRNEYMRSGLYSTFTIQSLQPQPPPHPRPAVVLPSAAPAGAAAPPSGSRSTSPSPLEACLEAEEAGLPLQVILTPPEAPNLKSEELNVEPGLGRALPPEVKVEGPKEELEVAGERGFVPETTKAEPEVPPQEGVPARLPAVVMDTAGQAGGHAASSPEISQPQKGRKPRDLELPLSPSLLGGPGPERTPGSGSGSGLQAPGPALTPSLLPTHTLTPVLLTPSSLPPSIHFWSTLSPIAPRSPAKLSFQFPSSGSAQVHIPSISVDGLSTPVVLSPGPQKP
# Method in brief: as §1
# GABPA = target: T3, GABPA (Homo sapiens, UniProt Q06546 1-454); conditions: protein: recombinant; tags: N-terminal GST; dsDNA, one strand shown
# T3 sequence: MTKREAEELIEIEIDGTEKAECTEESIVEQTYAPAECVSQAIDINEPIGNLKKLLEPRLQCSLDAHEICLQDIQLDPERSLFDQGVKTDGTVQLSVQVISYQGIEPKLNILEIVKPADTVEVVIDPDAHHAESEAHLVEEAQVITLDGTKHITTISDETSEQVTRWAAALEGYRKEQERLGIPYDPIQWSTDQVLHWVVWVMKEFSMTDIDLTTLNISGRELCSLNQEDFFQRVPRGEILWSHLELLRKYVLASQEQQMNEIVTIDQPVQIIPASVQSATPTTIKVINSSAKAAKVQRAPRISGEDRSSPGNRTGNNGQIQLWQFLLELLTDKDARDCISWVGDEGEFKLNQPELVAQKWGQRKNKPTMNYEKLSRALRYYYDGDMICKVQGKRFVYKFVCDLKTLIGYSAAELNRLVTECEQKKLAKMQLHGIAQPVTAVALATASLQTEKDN
# Method in brief: as §1
# ERG = target: T4, ERG (Homo sapiens, UniProt P11308 1-479); conditions: protein: recombinant; tags: N-terminal GST; dsDNA, one strand shown
# T4 sequence: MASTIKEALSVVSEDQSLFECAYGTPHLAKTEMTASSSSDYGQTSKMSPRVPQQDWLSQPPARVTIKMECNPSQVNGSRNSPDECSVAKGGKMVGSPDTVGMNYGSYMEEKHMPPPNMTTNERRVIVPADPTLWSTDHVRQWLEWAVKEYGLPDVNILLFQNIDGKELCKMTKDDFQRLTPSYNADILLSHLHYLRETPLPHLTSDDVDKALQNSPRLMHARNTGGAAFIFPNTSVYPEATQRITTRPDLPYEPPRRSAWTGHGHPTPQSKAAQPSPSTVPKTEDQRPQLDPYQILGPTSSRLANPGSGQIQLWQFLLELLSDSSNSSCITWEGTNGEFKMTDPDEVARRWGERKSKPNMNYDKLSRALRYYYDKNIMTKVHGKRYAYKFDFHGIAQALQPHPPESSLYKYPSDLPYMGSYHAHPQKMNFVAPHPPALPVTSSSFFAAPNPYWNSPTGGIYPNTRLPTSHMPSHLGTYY
# Method in brief: as §1
# ELF1 = ELF1 (Homo sapiens, UniProt P32519 1-619); conditions: protein: recombinant; tags: N-terminal GST; dsDNA, one strand shown
# Method in brief: as §1
# EHF = target: T5, EHF (Homo sapiens, UniProt Q9NZC4 1-300); conditions: protein: recombinant; tags: N-terminal GST; dsDNA, one strand shown
# T5 sequence: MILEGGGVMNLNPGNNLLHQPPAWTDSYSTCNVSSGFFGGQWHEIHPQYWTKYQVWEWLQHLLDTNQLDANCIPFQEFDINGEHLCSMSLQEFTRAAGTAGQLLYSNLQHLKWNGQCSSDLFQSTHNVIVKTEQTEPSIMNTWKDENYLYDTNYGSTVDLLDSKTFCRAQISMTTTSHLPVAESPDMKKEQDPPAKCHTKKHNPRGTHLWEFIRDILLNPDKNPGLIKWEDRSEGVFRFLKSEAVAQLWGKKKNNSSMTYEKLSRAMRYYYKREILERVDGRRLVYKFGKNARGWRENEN
# Method in brief: as §1
# SPI1 = SPI1 (Homo sapiens, UniProt P17947 1-270); conditions: protein: recombinant; tags: N-terminal GST; dsDNA, one strand shown
# Method in brief: as §1
# SPIB = SPIB (Homo sapiens, UniProt Q01892 1-262); conditions: protein: recombinant; tags: N-terminal GST; dsDNA, one strand shown
# Method in brief: as §1
# ELK3 = target: T6, ELK3 (Homo sapiens, UniProt P41970 1-407); conditions: protein: recombinant; tags: N-terminal GST; dsDNA, one strand shown
# T6 sequence: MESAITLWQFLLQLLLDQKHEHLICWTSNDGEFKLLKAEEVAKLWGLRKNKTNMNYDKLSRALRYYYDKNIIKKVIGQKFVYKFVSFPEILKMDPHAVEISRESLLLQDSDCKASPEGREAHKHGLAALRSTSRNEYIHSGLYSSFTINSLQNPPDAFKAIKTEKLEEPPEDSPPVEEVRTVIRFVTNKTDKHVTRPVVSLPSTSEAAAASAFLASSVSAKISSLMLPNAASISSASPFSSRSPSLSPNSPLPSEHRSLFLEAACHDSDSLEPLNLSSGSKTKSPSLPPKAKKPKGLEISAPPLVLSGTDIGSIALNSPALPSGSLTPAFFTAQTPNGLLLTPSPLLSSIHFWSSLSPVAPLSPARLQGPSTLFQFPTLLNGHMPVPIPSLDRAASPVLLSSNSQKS
# Method in brief: as §1
# FEV = target: T7, FEV (Homo sapiens, UniProt Q99581 1-238); conditions: protein: recombinant; tags: N-terminal GST; dsDNA, one strand shown
# T7 sequence: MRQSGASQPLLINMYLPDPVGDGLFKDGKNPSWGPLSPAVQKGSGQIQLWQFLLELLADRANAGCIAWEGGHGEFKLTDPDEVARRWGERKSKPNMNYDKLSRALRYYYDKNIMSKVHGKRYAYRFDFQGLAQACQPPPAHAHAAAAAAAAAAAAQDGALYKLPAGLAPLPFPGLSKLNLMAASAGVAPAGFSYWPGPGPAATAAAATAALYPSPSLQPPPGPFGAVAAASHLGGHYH
# Method in brief: as §1
# ETV5 = ETV5 (Homo sapiens, UniProt P41161 1-510); conditions: protein: recombinant; tags: N-terminal GST; dsDNA, one strand shown
# Method in brief: as §1
# HSF1 = HSF1 (Homo sapiens, UniProt Q00613 1-529); conditions: protein: recombinant; tags: N-terminal GST; chain copies: 3; dsDNA, one strand shown
# Method in brief: as §1
# SPIC = target: T8, SPIC (Homo sapiens, UniProt Q8N5J4 1-248); conditions: protein: recombinant; tags: N-terminal GST; dsDNA, one strand shown
# T8 sequence: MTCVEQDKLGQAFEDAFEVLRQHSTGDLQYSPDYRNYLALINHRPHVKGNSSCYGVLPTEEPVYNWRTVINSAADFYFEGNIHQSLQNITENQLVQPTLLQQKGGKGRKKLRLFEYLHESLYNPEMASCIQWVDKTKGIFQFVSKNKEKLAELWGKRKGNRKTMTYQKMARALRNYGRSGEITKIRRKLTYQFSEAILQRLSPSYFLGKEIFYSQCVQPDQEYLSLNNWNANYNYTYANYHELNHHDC
# Method in brief: as §1
# ELF4 = ELF4 (Homo sapiens, UniProt Q99607 1-663); conditions: protein: recombinant; tags: N-terminal GST; dsDNA, one strand shown
# Method in brief: as §1
# ELK4 = target: T9, ELK4 (Homo sapiens, UniProt P28324-2 1-405); conditions: protein: recombinant; tags: N-terminal GST; dsDNA, one strand shown
# T9 sequence: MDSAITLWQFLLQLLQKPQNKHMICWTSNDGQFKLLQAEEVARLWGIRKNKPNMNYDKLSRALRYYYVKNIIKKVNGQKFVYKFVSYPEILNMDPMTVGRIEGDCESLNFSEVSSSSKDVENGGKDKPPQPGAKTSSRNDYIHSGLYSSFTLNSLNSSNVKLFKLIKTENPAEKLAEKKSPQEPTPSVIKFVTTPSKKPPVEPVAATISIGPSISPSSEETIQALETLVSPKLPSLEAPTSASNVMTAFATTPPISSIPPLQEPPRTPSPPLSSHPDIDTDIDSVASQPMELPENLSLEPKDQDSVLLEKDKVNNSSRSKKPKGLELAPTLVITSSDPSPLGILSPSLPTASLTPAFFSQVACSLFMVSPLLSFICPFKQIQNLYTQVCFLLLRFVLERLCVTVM
# Method in brief: as §1
# ETV2 = target: T10, ETV2 (Homo sapiens, UniProt O00321 1-342); conditions: protein: recombinant; tags: N-terminal GST; dsDNA, one strand shown
# T10 sequence: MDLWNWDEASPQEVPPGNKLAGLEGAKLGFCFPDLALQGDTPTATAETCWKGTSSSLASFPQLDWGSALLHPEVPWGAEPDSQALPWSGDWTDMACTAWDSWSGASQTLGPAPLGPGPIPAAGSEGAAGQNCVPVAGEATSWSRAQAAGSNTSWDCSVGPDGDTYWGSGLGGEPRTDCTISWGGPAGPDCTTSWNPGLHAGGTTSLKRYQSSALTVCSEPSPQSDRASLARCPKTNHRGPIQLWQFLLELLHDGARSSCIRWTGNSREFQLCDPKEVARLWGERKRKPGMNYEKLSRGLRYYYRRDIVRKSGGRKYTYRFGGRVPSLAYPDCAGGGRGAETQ
# Method in brief: as §1
# ELF3 = target: T11, ELF3 (Homo sapiens, UniProt P78545 1-371); conditions: protein: recombinant; tags: N-terminal GST; dsDNA, one strand shown
# T11 sequence: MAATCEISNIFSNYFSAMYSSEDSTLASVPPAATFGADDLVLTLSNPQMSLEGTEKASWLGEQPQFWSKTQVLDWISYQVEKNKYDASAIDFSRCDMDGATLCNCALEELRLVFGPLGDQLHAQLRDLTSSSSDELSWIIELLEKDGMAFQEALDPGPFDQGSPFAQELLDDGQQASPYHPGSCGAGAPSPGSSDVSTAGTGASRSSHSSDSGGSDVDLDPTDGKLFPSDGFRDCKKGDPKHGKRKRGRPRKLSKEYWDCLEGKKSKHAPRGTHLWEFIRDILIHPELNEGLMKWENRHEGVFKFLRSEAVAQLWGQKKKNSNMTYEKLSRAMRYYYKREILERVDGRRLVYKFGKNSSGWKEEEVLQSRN
# Method in brief: as §1
# CRX = CRX (Homo sapiens, UniProt O43186 1-299); conditions: protein: recombinant; tags: N-terminal GST; dsDNA, one strand shown
# Method in brief: as §1
# ETV1 = ETV1 (Homo sapiens, UniProt P50549 1-477); conditions: protein: recombinant; tags: N-terminal GST; dsDNA, one strand shown
# Method in brief: as §1
# Chain of ETV5 (P41161 whole entry): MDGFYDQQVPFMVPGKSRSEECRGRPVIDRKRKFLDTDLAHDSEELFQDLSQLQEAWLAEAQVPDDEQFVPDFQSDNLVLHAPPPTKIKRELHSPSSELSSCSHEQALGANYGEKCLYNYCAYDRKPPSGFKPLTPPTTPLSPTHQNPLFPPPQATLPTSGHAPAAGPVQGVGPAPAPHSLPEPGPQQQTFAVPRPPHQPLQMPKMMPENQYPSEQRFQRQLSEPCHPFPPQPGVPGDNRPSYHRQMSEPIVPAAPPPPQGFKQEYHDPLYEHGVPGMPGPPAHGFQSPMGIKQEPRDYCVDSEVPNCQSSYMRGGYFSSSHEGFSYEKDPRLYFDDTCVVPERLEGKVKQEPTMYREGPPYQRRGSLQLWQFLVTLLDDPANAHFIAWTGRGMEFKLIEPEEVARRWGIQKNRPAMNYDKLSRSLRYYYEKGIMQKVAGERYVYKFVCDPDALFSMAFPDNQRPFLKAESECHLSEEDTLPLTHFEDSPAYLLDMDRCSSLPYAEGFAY
# Chain of ELF4 (Q99607 whole entry): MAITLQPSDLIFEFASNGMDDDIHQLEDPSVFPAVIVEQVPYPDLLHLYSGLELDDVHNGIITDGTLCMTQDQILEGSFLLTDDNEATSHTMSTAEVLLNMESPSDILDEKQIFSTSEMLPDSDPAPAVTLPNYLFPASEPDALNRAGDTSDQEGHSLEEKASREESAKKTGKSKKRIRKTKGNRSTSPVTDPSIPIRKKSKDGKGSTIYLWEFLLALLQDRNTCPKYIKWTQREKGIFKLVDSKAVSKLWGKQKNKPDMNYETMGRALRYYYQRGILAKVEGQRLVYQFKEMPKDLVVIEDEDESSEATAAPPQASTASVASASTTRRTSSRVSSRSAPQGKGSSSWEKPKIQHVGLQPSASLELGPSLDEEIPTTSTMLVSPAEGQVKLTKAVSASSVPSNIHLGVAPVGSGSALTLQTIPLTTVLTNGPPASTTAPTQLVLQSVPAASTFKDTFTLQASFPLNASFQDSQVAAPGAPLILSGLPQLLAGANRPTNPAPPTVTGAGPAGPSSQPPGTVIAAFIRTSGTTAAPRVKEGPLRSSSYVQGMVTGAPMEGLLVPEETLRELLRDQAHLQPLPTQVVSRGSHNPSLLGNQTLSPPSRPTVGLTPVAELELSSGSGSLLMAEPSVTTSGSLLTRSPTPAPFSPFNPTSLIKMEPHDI
# Chain of ELF1 (P32519 whole entry): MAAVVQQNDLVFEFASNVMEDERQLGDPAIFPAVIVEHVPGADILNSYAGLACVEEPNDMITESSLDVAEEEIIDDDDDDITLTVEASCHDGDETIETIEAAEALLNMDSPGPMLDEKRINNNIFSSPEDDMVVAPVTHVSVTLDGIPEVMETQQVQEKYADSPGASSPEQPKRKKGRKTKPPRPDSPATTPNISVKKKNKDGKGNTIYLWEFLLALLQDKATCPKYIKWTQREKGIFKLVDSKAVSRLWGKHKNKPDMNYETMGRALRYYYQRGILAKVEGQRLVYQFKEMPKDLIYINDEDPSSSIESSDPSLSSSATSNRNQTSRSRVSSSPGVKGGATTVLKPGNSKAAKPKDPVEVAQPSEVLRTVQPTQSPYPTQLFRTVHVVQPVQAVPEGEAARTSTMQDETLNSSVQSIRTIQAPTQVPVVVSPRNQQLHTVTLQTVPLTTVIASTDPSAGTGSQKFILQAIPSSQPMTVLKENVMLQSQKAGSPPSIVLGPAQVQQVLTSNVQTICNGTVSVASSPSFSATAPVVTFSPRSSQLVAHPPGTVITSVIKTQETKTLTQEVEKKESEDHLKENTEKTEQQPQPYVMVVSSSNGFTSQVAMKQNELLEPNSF
# Chain of CRX (O43186 whole entry): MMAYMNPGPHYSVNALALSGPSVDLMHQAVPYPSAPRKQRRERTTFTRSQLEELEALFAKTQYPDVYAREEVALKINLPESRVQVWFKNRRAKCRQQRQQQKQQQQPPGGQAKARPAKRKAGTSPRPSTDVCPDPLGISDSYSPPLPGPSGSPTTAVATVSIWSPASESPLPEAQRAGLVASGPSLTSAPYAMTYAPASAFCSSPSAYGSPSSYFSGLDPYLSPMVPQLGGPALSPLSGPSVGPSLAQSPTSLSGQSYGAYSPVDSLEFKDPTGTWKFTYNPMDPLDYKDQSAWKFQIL
# Chain of HSF1 (Q00613 whole entry): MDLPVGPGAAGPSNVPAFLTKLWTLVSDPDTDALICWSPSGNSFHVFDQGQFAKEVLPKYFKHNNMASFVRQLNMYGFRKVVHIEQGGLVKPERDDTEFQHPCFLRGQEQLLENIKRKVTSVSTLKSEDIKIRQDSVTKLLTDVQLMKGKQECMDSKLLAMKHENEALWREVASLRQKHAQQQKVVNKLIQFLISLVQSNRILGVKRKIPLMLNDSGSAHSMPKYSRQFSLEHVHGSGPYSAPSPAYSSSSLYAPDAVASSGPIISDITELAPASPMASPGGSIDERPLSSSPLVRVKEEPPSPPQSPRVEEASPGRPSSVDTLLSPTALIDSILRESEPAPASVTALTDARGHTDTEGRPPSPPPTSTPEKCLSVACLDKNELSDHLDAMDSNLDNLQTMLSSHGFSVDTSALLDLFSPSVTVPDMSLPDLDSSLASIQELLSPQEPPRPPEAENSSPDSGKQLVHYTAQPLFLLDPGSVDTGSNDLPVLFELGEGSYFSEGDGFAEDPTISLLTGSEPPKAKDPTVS
# Chain of SPIB (Q01892 whole entry): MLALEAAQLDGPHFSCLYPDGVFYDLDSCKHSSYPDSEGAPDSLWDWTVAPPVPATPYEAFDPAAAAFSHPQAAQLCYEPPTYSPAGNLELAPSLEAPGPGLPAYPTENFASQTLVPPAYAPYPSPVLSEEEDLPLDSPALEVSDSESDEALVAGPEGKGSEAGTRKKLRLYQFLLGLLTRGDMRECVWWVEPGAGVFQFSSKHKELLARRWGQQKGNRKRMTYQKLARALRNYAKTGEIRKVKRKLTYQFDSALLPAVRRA
# Chain of ETV1 (P50549 whole entry): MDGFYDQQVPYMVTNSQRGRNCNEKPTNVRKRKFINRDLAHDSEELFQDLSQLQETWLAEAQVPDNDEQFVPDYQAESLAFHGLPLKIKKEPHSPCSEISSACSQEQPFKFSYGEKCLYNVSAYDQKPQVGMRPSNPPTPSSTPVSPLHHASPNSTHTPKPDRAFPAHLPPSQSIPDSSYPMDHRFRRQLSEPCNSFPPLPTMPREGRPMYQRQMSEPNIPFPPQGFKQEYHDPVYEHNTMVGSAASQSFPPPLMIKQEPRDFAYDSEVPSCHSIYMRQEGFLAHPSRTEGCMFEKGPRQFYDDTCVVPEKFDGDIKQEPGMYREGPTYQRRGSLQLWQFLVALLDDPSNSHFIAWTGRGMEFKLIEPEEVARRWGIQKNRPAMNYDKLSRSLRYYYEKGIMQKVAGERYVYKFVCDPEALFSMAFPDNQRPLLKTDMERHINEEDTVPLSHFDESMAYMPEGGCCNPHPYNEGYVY
sequence,measurement,setting,value
TCGACC,binding signal,FLI1,"1.28 fold enrichment (6-mer frequency, TF over GST control)"
same,binding signal,ELK1,"1.32 fold enrichment (6-mer frequency, TF over GST control)"
same,binding signal,GABPA,"1.4 fold enrichment (6-mer frequency, TF over GST control)"
same,binding signal,ERG,"1.27 fold enrichment (6-mer frequency, TF over GST control)"
same,binding signal,ELF1,"1.29 fold enrichment (6-mer frequency, TF over GST control)"
same,binding signal,EHF,"1.23 fold enrichment (6-mer frequency, TF over GST control)"
same,binding signal,SPI1,"1.29 fold enrichment (6-mer frequency, TF over GST control)"
same,binding signal,SPIB,"1.28 fold enrichment (6-mer frequency, TF over GST control)"
same,binding signal,ELK3,"1.35 fold enrichment (6-mer frequency, TF over GST control)"
same,binding signal,FEV,"1.32 fold enrichment (6-mer frequency, TF over GST control)"
same,binding signal,ETV5,"1.27 fold enrichment (6-mer frequency, TF over GST control)"
same,binding signal,HSF1,"1.23 fold enrichment (6-mer frequency, TF over GST control)"
same,binding signal,SPIC,"1.17 fold enrichment (6-mer frequency, TF over GST control)"
same,binding signal,ELF4,"1.39 fold enrichment (6-mer frequency, TF over GST control)"
same,binding signal,ELK4,"1.11 fold enrichment (6-mer frequency, TF over GST control)"
same,binding signal,ETV2,"1.35 fold enrichment (6-mer frequency, TF over GST control)"
same,binding signal,ELF3,"1.23 fold enrichment (6-mer frequency, TF over GST control)"
same,binding signal,CRX,"1.11 fold enrichment (6-mer frequency, TF over GST control)"
same,binding signal,ETV1,"1.25 fold enrichment (6-mer frequency, TF over GST control)"
